Data reported in ChEMBL document CHEMBL1157539, “Thousands of chemical starting points for antimalarial lead identification” (Nature, 2010).

Experiments:
Format in all cases: functional
Plasmodium falciparum [1] = assay: GSK_TCMDC: Inhibition of Plasmodium falciparum 3D7 in whole red blood cells, using parasite LDH activity as an index of growth. Test compounds present at 2uM
Plasmodium falciparum [2] = assay: GSK_TCMDC: Inhibition of Plasmodium falciparum Dd2 in whole red blood cells, using parasite LDH activity as an index of growth. Test compounds present at 2uM
HepG2 = assay: GSK_TCMDC: Percent inhibition of human HepG2 cell line. Test compounds present at 10uM.

Row | Structure (SMILES) | Inhibition (Plasmodium falciparum [1]) | Inhibition (Plasmodium falciparum [2]) | Inhibition (HepG2)
1 | CC(C)C[C@H]1c2[nH]c3ccc(Cl)cc3c2CCN1C(=O)CCc1ccccc1 | 95% | 81% | 0%
2 | COc1cc2c(cc1OC)CN(CCc1ccc(NC(=O)c3cc4cc(Cl)ccc4[nH]3)cc1)CC2 | 90% | 6% | 3%
3 | O=C(NC1CCN(Cc2ccc3c(c2)OCCO3)CC1)c1ccc(-c2cccc(Cl)c2)s1.O=C(O)C(F)(F)F | 93% | 9% | 46%
4 | COc1ccc(CNC2CCCC2)cc1-c1ccc(S(=O)(=O)NCCN2CCCC2)s1.O=C(O)C(F)(F)F | 96% | 17% | 17%
5 | CC(C)C[C@H]1C(=O)N[C@H](C2Cc3ccccc3C2)C(=O)N1[C@@H](C(=O)Nc1ccccc1OCc1ccccc1)c1ccc(F)cc1F | 90% | 67% | 12%
6 | COc1ccc(-c2cccc(NC(=O)c3ccc(Cl)cc3)c2)cc1CN1CCCC1.O=C(O)C(F)(F)F | 97% | 52% | 55%
7 | CS(=O)(=O)Cc1ccc(Nc2ncc(Cl)c(Nc3cccnc3C(N)=O)n2)cc1.Cl | 97% | 97% | 54%
8 | COc1cc2c(c(Cl)c1OC)CCN(Cc1ccccc1)CC2c1ccc(C(N)=O)cc1 (stereo not given) | 97% | 60% | 7%
9 | O=C(Nc1ccc(Cl)c(Cl)c1)Nc1ccc(F)c([N+](=O)[O-])c1 | 100% | 96% | 49%
10 | COc1ccc2nccc(NC(=O)C3CCC(NCc4cnc(SC)c([N+](=O)[O-])c4)CC3)c2n1.Cl (stereo not given) | 89% | 44% | 8%
